Common to all, as to assay: NCI-60 one-dose screen, 48 h (100 = growth as untreated, 0 = no growth, -100 = all killed)
The test system of test [1] is SK-MEL-2 melanoma. The settings on record: 10 µM unless noted.
Test [2] concerns EKVX NSCLC. Particulars: 10 µM unless noted.
In test [3] the test system is SN12C renal. The settings on record: 10 µM unless noted.
The test system of test [4] is UO-31 renal. The settings on record: 10 µM unless noted.
Test [5] relates to TK-10 renal. Particulars: 10 µM unless noted.
The test system of test [6] is ACHN renal. Particulars: 10 µM unless noted.
Test [7] concerns CAKI-1 renal. Particulars: 10 µM unless noted.
The test system of test [8] is A498 renal. Particulars: 10 µM.
The subject of test [9] is HL-60(TB) leukemia. The settings on record: 10 µM unless noted.
The test system of test [10] is CCRF-CEM leukemia. The settings on record: 10 µM unless noted.
Test [11] relates to MOLT-4 leukemia. The settings on record: 10 µM unless noted.
The test system of test [12] is SR leukemia. The settings on record: 10 µM unless noted.
Test [13] concerns OVCAR-8 ovarian. Particulars: 10 µM unless noted.
Test [14] concerns OVCAR-5 ovarian. Particulars: 10 µM unless noted.
Test [15] concerns OVCAR-4 ovarian. Particulars: 10 µM unless noted.
The test system of test [16] is SK-OV-3 ovarian. Particulars: 10 µM unless noted.
Test [17] concerns IGROV1 ovarian. The settings on record: 10 µM unless noted.
For test [18], the system named is OVCAR-3 ovarian. The settings on record: 10 µM unless noted.
Test [19] has as its system HS 578T breast. Particulars: 10 µM unless noted.
The test system of test [20] is RPMI-8226 leukemia. Particulars: 10 µM unless noted.

The panel holds about 83,000 compounds, 20% with a hit somewhere; the sample as a whole holds those more often.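 Single-dose data. Exposure time 48 hours. Values below 10 considered active.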 A number with no mark means an inactive call. Activity calls are given as the source filed them.

With `O=C(CC1(O)C(=O)N(Cc2ccccc2)c2ccc(Br)cc21)c1ccc(C(=O)NCC2CCC3(CC2)OOC2(CCCCC2)OO3)cc1` (configuration not stated), the growth was 34.1% in test [1]; -65% (active) in test [2]; -55.8% (active) in test [3]; -73.3% (active) in test [4]; -80.9% (active) in [5]; -83% (active) in test [6]. The growth was -90.8% (active) in test [7]; -74% (active) in [8]; -57.3% (active) in [9]; -41.6% (active) in test [10]; -37.3% (active) in test [11]; -40.7% (active) in test [12]. In addition, the growth is -40.9% (active) in test [13]; 12.4% in test [14]; -34.1% (active) in test [15]; 83.4% in test [16]; -36.2% (active) in [17]; -84.1% (active) in test [18]. The growth in [19] is 22.6%.
With `CC(=O)Nc1ccc(NC(=O)c2ccc([As](O)O)cc2)cc1`, the growth is 96% in test [1]; 110% in test [2]; 93.9% in test [3]; 69.4% in test [4]; 136% in [5]; 105% in test [6]. The growth was 107% in [7]; 133% in test [8]; 44.5% in test [9]; 47.7% in test [10]; 108% in test [11]; 73.8% in test [12]. Moreover, the growth is 34.5% in [20]; 102% in [13]; 140% in [14]; 103% in [15]; 114% in test [18]; 117% in test [19].
Take `COc1cc(/C=C/[N+](=O)[O-])cc(OC)c1`: the growth in test [1] is 59.6%; in test [2], 59.4%; in test [3], 44.7%; in test [4], -82.3% (active); in test [5] it was -13.9% (active); in test [6] it was -48.9% (active). Moreover, the growth in test [7] was 44.2%; in test [8] it was -4.1% (active); in test [9] it was -20.3% (active); in test [10], -7.03% (active); in test [11], 7.52% (active); in test [12] it was -12.3% (active). Moreover, the growth in [20] was -24.1% (active); in test [14], 13.8%; in [15], 47.6%; in [16], 71.7%; in test [17] it was 9.88% (active); in [18], -30.3% (active). The growth in test [19] was 40.9%.
`CC1=C2[C@@H](CC1)[C@]1(C)O[C@@](C(C)C)(C[C@H]1O)[C@H]2OC(=O)C1CC1c1ccccc1` (some centres not stated): the growth in [1] was 87.7%; in test [2], 88%; in [3] it was 91.7%; in test [4], 74.7%; in test [5] it was 104%; in [6], 84.2%. Also, the growth in [7] was 79.5%; in [8], 72.7%; in [9], 80.5%; in [10], 74.9%; in test [11] it was 63.4%; in test [12], 92.4%. In addition, the growth is 71.8% in test [13]; 97.5% in test [14]; 91.8% in test [15]; 90.6% in test [16]; 96.2% in test [17]; 100% in test [18]. For the same molecule, in [19], the growth was 95.5%.
Take `O=C1N[C@@H]2[C@@H](O)[C@@H](O)[C@H](O)C[C@H]2c2cc3c(c(O)c21)OCO3`: the growth was -63.6% (active) in test [1]; -26.3% (active) in test [2]; -18.4% (active) in [3]; -31% (active) in [4]; -12.6% (active) in test [5]; -45.5% (active) in test [6]. Besides, the growth in test [7] is -7.77% (active); in [8], -53.4% (active); in [9], -37.8% (active); in test [10] it was 2.84% (active); in test [11], -6.14% (active); in test [12], 6.14% (active). Besides, the growth was -24.2% (active) in [20]; -7.71% (active) in test [13]; -13.4% (active) in test [14]; -23.7% (active) in test [15]; -11.2% (active) in test [16]; -10.8% (active) in test [18]. Further, the growth in test [19] is -14.2% (active).
On to `C=CC[PH+](c1ccccc1)c1ccccc1.C=CC[PH+](c1ccccc1)c1ccccc1.[Cl][Pt][Cl]`, for which the growth was 71.1% in test [1]; 50.8% in test [2]; 30.6% in test [3]; 31.5% in test [4]; 73.7% in test [5]; 35.9% in [6]. The growth in test [7] was 77.9%; in test [8], 99%; in test [9], -19.4% (active); in [10], 3.7% (active); in test [11], 7.63% (active); in test [12], 1.56% (active). In addition, the growth is -12.1% (active) in test [20]; 20% in test [13]; 96.1% in test [14]; 39.7% in test [15]; 99.1% in [16]; -17.4% (active) in [17]. Further, the growth in test [18] was -9.31% (active); in test [19], 55.8%.
Regarding `CN(CCCCN(C)CCOS(C)(=O)=O)CCOS(C)(=O)=O`, the growth in [1] is 102%; in [2], 112%; in test [3], 71.9%; in test [4] it was 71.5%; in test [5], 98.7%; in test [6], 24.9%. In addition, the growth is 2.42% (active) in test [7]; 85.3% in test [8]; 61.4% in test [9]; 50.3% in [10]; 28% in test [11]; 12.1% in test [12]. In addition, the growth in [20] is 90.8%; in [13] it was 72.6%; in test [14], 97.6%; in [16], 86.7%; in test [17] it was 65.8%; in [18], 103%. Also, the growth in test [19] was 95.3%.
On to `COc1cc2c(cc1OCCCCn1c(-c3cccs3)nc3ccccc31)N=C[C@@H]1CCCN1C2=O`, for which the growth in test [1] was -52.4% (active); in [2], 4.43% (active); in [3] it was 2.49% (active); in [4], -58.3% (active); in test [5] it was -22.8% (active); in test [6] it was -10% (active). Moreover, the growth is -22% (active) in test [7]; -53.9% (active) in [8]; -18.7% (active) in [9]; -25.7% (active) in test [10]; 20.8% in test [11]; 32% in test [12]. The growth is -46.8% (active) in test [20]; -0.203% (active) in test [13]; 0.96% (active) in test [14]; -21.3% (active) in test [15]; 24.9% in test [16]; -10.9% (active) in test [18]. Also, in [19], the growth was -5.13% (active).

For the origin of these results see PubChem BioAssay (NCI).
